Screening results deposited in PubChem by National Center for Advancing Translational Sciences (NCATS).
Sampled rows, rich in hits. Any-hit rate of the full collection: about 0.86%.
AmpC inh detg = blocks E. coli AmpC beta-lactamase in detergent assay. P00811. AmpC hydrolysis of nitrocefin, absorbance 480 nm, 0.01% Triton. Potency, µM (doses to about 114 µM), for the others: at the top dose activity change, negative = inhibition, usual class: inhibitors. hit rate 0.041% among 370,000. AID 485294;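 further: 0% = no-compound wells and -100% = no-enzyme wells; nearly all actives have a fitted effect of over 25% in size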
Target sequence (P00811 whole entry, looked up): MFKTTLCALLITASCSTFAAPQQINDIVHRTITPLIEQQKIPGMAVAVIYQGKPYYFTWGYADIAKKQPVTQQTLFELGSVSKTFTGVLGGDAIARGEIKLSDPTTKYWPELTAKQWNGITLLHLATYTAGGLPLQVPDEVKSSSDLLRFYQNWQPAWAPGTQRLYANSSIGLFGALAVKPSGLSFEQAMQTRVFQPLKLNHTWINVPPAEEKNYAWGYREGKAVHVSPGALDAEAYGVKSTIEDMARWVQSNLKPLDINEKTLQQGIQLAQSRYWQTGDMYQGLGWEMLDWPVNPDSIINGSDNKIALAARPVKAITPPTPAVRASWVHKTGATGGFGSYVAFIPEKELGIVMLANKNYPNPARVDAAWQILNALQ
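20 mM phosphate pH 7.0 + 0.01% (detergent screen) or 0.0001% Triton X-100; 5.3 nM AmpC reagent; cpd preinc 15 min RT; nitrocefin (800 uM stock) to start; A480 q20 s × 4 min; Activity was normalised to no-enzyme and no-compound control wells.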
AMA1-RON2 inh = disrupts binding of P. falciparum AMA1 to RON2. AlphaScreen AMA1-biotinylated RON2 peptide binding. Potency, µM (series often up to 58.2 µM), for inactives: at the top dose activity change, negative = inhibition, hits mostly inhibitors. hit rate 0.2% among 360,000. AID 720542;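 further: 0% = vehicle wells and -100% = peptide control; nearly all actives have a fitted effect of over 45% in size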
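AMA1 (3D7) with his tag at 25 nM final met compounds first, then biotinylated RON2 peptide at 25 nM; detection used donor plus acceptor beads, 10 µg/mL apiece, read by AlphaScreen after 30 min at room temperature.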
NS1 function inh = blocks influenza NS1 protein function; Potency, µM (top dose mostly 46.1 µM), inactives show top-dose activity, positive = more growth; hit rate 0.4% among 270,000; calls by dose curve; further: actives are rising curves; nearly all actives have a fitted effect of over 50% in size
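OD600 was taken as the measure of yeast growth restored by compound in an NS1-expressing S. cerevisiae strain. Cells had been washed out of glucose medium and diluted 1:100 into galactose -URA medium, pH 6.0.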
AmpC inh no detg = AmpC beta-lactamase inhibition without detergent; AID 485341; AmpC nitrocefin hydrolysis, absorbance 480 nm, 0.0001% Triton; hit rate 0.52% among 330,000; Potency, µM (doses to about 57.1 µM), for the others: at the highest dose activity change, negative = inhibition, actives largely listed as inhibitors;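 further: plate controls were no compound for no effect and no enzyme for full effect; nearly all actives have a fitted effect of over 20% in size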
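20 mM phosphate pH 7.0 + 0.01% (detergent screen) or 0.0001% Triton X-100; 5.3 nM AmpC reagent; cpd preinc 15 min RT; nitrocefin (800 uM stock) to start; A480 q20 s × 4 min; Activity was normalised to no-enzyme and no-compound control wells.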
* marks the source's active call; other numbers are inactive results; ? = inconclusive; . = no result given. Unless noted, the call rests on the fitted dose curve; in most records, active means well fitted curve in the direction sought with a large enough effect; inconclusive means small, poorly fitted or top-dose-only effect, or another doubt; inactive means no such curve, though single readings can be large; an effect the other way counts as inactive or inconclusive. Potency means the concentration at half of the fitted maximal effect.

SMILES	AmpC inh detg	AMA1-RON2 inh	NS1 function inh	AmpC inh no detg
Cc1ccccc1CCNC(=O)c1ccc2c(c1)nc1n2CCCCC1	4.3%	.	.	.
Cc1c(C(=O)OCC(=O)Nc2cccc(S(N)(=O)=O)c2)oc2c1ccc1ccccc12	-2.5%	-6.1%	7.4%	11.2µM*
COc1ccc(CNC(=O)CCc2nnc3n(CC(C)C)c(=O)c4ccccc4n23)cc1	3.0%	.	.	.
O=C(CSc1nc2ccccc2n1CCc1ccccc1)c1ccc(O)c(O)c1	2.0%	-16.8%	9.3%	15.8µM*
CCn1ncc(Cl)c1C(=O)NC(C)c1ccccc1 (stereo not given)	2.0%	12.2%	0.9%	0.355µM*
CCNC(=S)N1CCC(C(O)(c2ccccc2)c2ccccc2)CC1	-5.5%	-10.7%	16.1%	17.5%
Cc1cccc(C(=O)Nc2cccc(C(=O)N/N=C/c3ccccn3)c2)c1	-7.2%	102.3%	-0.9%	-38.8%
CN(c1ccccc1)S(=O)(=O)c1cccc(NC(=O)C2=NN(c3ccccc3)C(=O)CC2)c1	.	-2.4%	.	-27.8%
COc1ccc(N2CCN(CC(O)COC(c3ccc(F)cc3)c3ccc(F)cc3)CC2)cc1 (stereo not given)	-2.5%	28.2µM*	-2.5%	62.9%
O=C(Cc1ncc(C(F)(F)F)cc1Cl)Nc1ccc(F)cc1	0.8%	2.3%	-5.2%	0.159µM*
CCOc1ccc(N2C(=O)CC(Sc3nc(CC(C)C)ccc3C#N)C2=O)cc1 (stereo not given)	3.0%	32.9%	5.1%	-26.1%
O=C(Nc1ccc(F)cc1F)Nc1sccc1-c1nc2ccccc2s1	7.5%	38.8%	7.2%	7.94µM*
COc1ccc(N2CCN(C(=O)Cc3ccc(Cl)cc3)CC2)cc1	-8.3%	17.8µM*	-15.5%	22.5%
COc1cc(NCCC(=O)c2cccs2)c(OC)cc1Cl	?	14.1µM*	.	-22.7%
COc1ccc(COc2ccsc2C(=O)Nc2ccc(Cl)cc2)cc1	-0.2%	-0.9%	3.3%	0.355µM*
COC(=O)C1=C(C)OC(N)=C(C#N)C1c1ccccc1 (stereo not given)	-3.7%	1.0%	-5.5%	-17.8%
O=C1/C(=C\c2cc([N+](=O)[O-])ccc2O)SC(=S)N1Cc1ccc(Cl)cc1	2.5%	-9.6%	-52.2%	3.55µM*
CC1CCN(c2nc3ccccc3nc2SCC(=O)Nc2ccccc2C(C)C)CC1	28.2%	.	.	.
Cc1cc(C(=O)C(C)OC(=O)c2ccc(NC(=O)CC#N)cc2)c(C)n1-c1ccccc1 (stereo not given)	1.2%	-20.9%	.	-37.8%
O=C(Nc1ccccc1F)Nc1cc(S(=O)(=O)N2CCOCC2)ccc1N1CCCC1	2.2%	2.9%	.	-19.2%
Cc1ccc(NC2=C(NC(=O)c3ccccc3)C(=O)c3ccccc3C2=O)cc1Cl	0.7%	?	-33.4%	20µM*
Cc1ccc(S(=O)(=O)N2C[C@H]3[C@H]4C(=O)N(Cc5ccccc5)C(=O)[C@H]4CC(=O)[C@H]3[C@@H]2c2ccccc2)cc1	.	22.9%	.	.
Cc1ccc(OCCC(=O)OC(C)C(=O)Nc2c(C)n(C)n(-c3ccccc3)c2=O)cc1 (stereo not given)	-8.2%	-4.5%	.	1.8%
CCOC(=O)/C=C1\SCC(=O)N1CC(=O)NC(c1ccccc1)c1ccccc1	-13.6%	-0.8%	?	28.2µM*
CN(C)c1ccc(N=Nc2ccc(S(N)(=O)=O)cc2)cc1	?	-17.1%	?	-29.8%
SMILES	AmpC inh detg	AMA1-RON2 inh	NS1 function inh	AmpC inh no detg
COC(=O)c1c(NC(=O)CCCC(=O)O)sc(C)c1C	?	0.5%	-73.3%	-11.0%
Cc1ccc(N2C(=O)CC(Nc3ccc(Cl)c(S(=O)(=O)N(C)C)c3)C2=O)c(C)c1 (stereo not given)	-0.8%	-1.6%	-8.0%	28.2µM*
O=C(CSc1nnc(SCc2cccc3ccccc23)s1)Nc1ccc(C(=O)O)cc1	-0.9%	-4.9%	1.3%	-40.0%
Oc1ccc(/C=N/N(Cc2ccccc2)c2ccccc2)c(O)c1O	-2.8%	2.7%	.	17.8µM*
COc1ccc(OCC(=O)Nc2ccc(C)c(S(=O)(=O)N(C)C)c2)cc1	-0.6%	0.0%	.	-34.1%
Cc1ccc(CN(Cc2ccccc2)C(=S)NCC(=O)NCc2cccnc2)o1	?	-0.1%	.	39.9%
CCOC(=O)c1sc(NCc2ccco2)c(-c2nc3ccccc3s2)c1N	?	-10.5%	0.7%	11.2µM*
CC(C)c1ccc(S(=O)(=O)/N=C2/C=CC(=O)c3ccccc32)cc1	0.1%	.	.	28.2µM*
